What all share (settings): mRNA level, 48 h; actives raise or lower the signal
Read-out in one test: CYP2C8 (gene 1558)
The test is described as follows: LTEA_HepaRG_CYP2C8: Life Technologies and Expression Analysis (LTEA) Assay for CYP2C8 using HepaRG (AID 2283483). A digest of the protocol:
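This is a transcriptional endpoint in HepaRG cultures: 48 h exposure, highest concentration 100 uM. CYP2C8 mRNA is quantified by TaqMan qRT-PCR.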

Read-out in another test: CYP2C9 (gene 1559)
Nature of the test: LTEA_HepaRG_CYP2C9: Life Technologies and Expression Analysis (LTEA) Assay for CYP2C9 using HepaRG (AID 2283484). The method, boiled down: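 Eight-point concentration-response (highest 100 uM, half-log dilutions) in HepaRG cells for 48 h; CYP2C9 expression by qRT-PCR normalized to ACTB, GAPDH, POLR2A. Bidirectional fit, DMSO baseline.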

Read-out in another test: CYP2E1 (gene 1571)
Nature of the test: LTEA_HepaRG_CYP2E1: Life Technologies and Expression Analysis (LTEA) Assay for CYP2E1 using HepaRG (AID 2283485). A digest of the protocol: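 CYP2E1 transcript measured by Fluidigm qRT-PCR against three housekeeping genes in human HepaRG cells treated 48 h (top 100 uM, half-log steps, 0.5% DMSO vehicle). Gain or loss fitted relative to DMSO baseline.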

Read-out in a further test: CYP4A11 (gene 1579)
The test is described as follows: LTEA_HepaRG_CYP4A11: Life Technologies and Expression Analysis (LTEA) Assay for CYP4A11 using HepaRG (AID 2283486). The method, boiled down:
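HepaRG, 48 h chem exposure, 8 conc (100 uM top, half-log), 0.5% DMSO vehicle; qRT-PCR readout, housekeeping-gene normalized; bidirectional curve fit vs DMSO baseline.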

Read-out in test [1]: Cytochrome P450 3A4 (Homo sapiens) (UniProt P08684)
The test is described as follows: LTEA_HepaRG_CYP3A4: Life Technologies and Expression Analysis (LTEA) Assay for CYP3A4 using HepaRG (AID 2283487). A digest of the protocol:
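Differentiated HepaRG cells in serum-free induction medium exposed in duplicate for 48 h to 8 half-log concentrations up to 100 uM in 0.5% DMSO. CYP3A4 mRNA measured by qRT-PCR normalized to ACTB, GAPDH and POLR2A; bidirectional fit versus DMSO.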

Read-out in test [2]: DNA damage-inducible transcript 3 (DDIT3), DDIT3 (gene 1649)
Nature of the test: LTEA_HepaRG_DDIT3: Life Technologies and Expression Analysis (LTEA) Assay for DNA damage-inducible transcript 3 (DDIT3) using HepaRG (AID 2283488). A digest of the protocol: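 DDIT3 transcript was quantified by qRT-PCR with ACTB/GAPDH/POLR2A normalization after 48 h chemical treatment of differentiated HepaRG cells in 0.5% DMSO. Dosing was eight-point, half-log, top 100 uM, duplicate wells. Curves fitted bidirectionally versus DMSO.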

Read-out in test [3]: Pro-epidermal growth factor (Homo sapiens) (UniProt P01133)
Nature of the test: LTEA_HepaRG_EGF: Life Technologies and Expression Analysis (LTEA) Assay for Epidermal growth factor (EGF) using HepaRG (AID 2283489). A digest of the protocol:
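HepaRG, 48 h dosing, 100 uM top, half-log x8, 0.5% DMSO. Readout: TaqMan qRT-PCR (Fluidigm array), housekeeping-normalized. Gain or loss of signal fit vs DMSO.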

Read-out in test [4]: Ezrin (EZR), EZR (gene 7430)
The test is described as follows: LTEA_HepaRG_EZR: Life Technologies and Expression Analysis (LTEA) Assay for Ezrin (EZR) using HepaRG (AID 2283491). The method, boiled down:
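Differentiated human HepaRG cells, 48 h after plating, were exposed in serum-free induction medium for 48 hours to eight half-log concentrations up to 100 uM in 0.5% DMSO. EZR mRNA was measured by TaqMan qRT-PCR, normalized to ACTB, GAPDH and POLR2A, and fitted bidirectionally against DMSO.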

Read-out in test [5]: Cytochrome P450 3A7 (Homo sapiens) (UniProt P24462)
The test is described as follows: LTEA_HepaRG_CYP3A7: Life Technologies and Expression Analysis (LTEA) Assay for CYP3A7 using HepaRG (AID 2283492). A digest of the protocol:
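Human HepaRG liver cells, 48 h post-plating, switched to serum-free induction medium and exposed in duplicate for 48 h. Dosing: 100 uM top, half-log dilutions, 8 points, 0.5% DMSO vehicle. Read-out: CYP3A7 mRNA, gain or loss fitted against DMSO baseline.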

Read-out in test [6]: Early growth response protein 1 (EGR1) transcription factor, EGR1 (gene 1958)
The test is described as follows: LTEA_HepaRG_EGR1: Life Technologies and Expression Analysis (LTEA) Assay for Early growth response protein 1 (EGR1) transcription factor using HepaRG (AID 2283490). The method, boiled down: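 EGR1 expression change in human HepaRG after 48 h chemical exposure, assessed by housekeeping-normalized qRT-PCR; concentration-response up to 100 uM, fitted in both directions against DMSO controls.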

Activity calls are given as the source filed them. The calls were made as follows: active = hit-call score of the fitted dose curve at least 0.9, where 1 is the maximum; inactive = score below 0.9.

Chain of Cytochrome P450 3A4 (Homo sapiens) (P08684 whole entry, looked up): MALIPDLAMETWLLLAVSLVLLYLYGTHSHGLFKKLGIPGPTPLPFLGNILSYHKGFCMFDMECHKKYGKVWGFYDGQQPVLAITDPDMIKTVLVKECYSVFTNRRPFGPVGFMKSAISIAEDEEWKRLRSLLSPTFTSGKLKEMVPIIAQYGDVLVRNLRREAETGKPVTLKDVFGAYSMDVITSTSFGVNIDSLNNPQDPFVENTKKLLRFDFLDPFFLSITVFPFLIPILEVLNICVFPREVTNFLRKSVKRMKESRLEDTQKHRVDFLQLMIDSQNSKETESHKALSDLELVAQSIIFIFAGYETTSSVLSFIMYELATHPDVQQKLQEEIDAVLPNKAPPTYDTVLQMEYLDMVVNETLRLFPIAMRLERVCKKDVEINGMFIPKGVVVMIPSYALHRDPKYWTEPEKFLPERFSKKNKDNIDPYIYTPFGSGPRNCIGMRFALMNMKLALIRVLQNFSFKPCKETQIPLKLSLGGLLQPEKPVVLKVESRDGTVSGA
Chain of Cytochrome P450 3A7 (Homo sapiens) (P24462 whole entry, looked up): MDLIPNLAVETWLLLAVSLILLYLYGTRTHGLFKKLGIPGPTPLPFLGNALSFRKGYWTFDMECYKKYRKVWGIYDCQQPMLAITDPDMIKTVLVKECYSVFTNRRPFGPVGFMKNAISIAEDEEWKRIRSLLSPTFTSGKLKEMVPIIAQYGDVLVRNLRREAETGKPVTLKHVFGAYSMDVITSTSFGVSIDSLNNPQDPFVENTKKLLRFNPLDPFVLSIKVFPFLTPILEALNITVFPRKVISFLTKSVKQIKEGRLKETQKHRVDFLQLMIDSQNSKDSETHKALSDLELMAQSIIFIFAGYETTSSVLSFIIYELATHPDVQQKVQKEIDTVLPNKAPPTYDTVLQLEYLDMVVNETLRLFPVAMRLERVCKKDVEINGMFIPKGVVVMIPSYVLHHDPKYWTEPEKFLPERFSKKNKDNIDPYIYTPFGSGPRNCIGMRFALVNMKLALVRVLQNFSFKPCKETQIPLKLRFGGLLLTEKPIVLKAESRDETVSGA

With `CNS(=O)(=O)c1cc(C(=O)N2CCC(CCN3C4CCC3CC(n3c(C)nc5ccccc53)C4)(c3cccc(F)c3)CC2)c(Cl)cc1F` (stereo not given), the AC50 in the test with CYP2C8 (gene 1558) was 25.7 µM (active); with CYP2C9 (gene 1559), 19.2 µM (active); with CYP2E1 (gene 1571) it was 17.7 µM (active); in the test with CYP4A11 (gene 1579), 18.5 µM (active); in test [2], 29 µM (active); in [4], 29.6 µM (active). The concentration at half-maximal activity (AC50) in test [5] was 9.92 µM (active). In addition, the result in test [1] and in test [3] was inactive.
For `Clc1nc(Cl)c(Cl)c(Cl)c1Cl`, the compound was called inactive (in the test with CYP2C8 (gene 1558); in the test with CYP2C9 (gene 1559); with CYP2E1 (gene 1571); with CYP4A11 (gene 1579); in [1]; in [2]). Further, the compound was classed as inactive in test [3], in test [6], in [4] and in [5].
For `Cc1ccc(S(=O)(=O)O)cc1C`, the call (in the test with CYP2C8 (gene 1558); in the test with CYP2C9 (gene 1559); with CYP2E1 (gene 1571); in the test with CYP4A11 (gene 1579); in test [1]; in [2]) was inactive. For the same compound, the call in [3], in test [6], in test [4] and in [5] was inactive.
As for `O=C1OC(=O)C2C3C=CC(C3)C12` (stereo not given), the compound was classed as inactive (with CYP2C8 (gene 1558); with CYP2C9 (gene 1559); with CYP2E1 (gene 1571); with CYP4A11 (gene 1579); in test [1]; in test [2]). Moreover, the call in [3], in [4] and in [5] was inactive.
Take `CC/C(=C\C(=N/O)C(N)=O)C(C)[N+](=O)[O-]` (stereo not given): the call (with CYP2C8 (gene 1558); in the test with CYP2C9 (gene 1559); in the test with CYP2E1 (gene 1571); with CYP4A11 (gene 1579); in test [1]; in test [2]) was inactive. In addition, the call in test [3], in test [6], in test [4] and in test [5] was inactive.
As for `O=c1n(CC2CO2)c(=O)n(CC2CO2)c(=O)n1CC1CO1` (stereo not given), the compound was called inactive (in the test with CYP2C8 (gene 1558); with CYP2C9 (gene 1559); with CYP2E1 (gene 1571); with CYP4A11 (gene 1579); in [2]; in [3]). Also, the call in [6], in test [4] and in [5] was inactive. The AC50 in test [1] is 78.3 µM (active).
For the compound `CCCCCCCCO`, the compound was classed as inactive (in the test with CYP2C8 (gene 1558); in the test with CYP2C9 (gene 1559); in the test with CYP2E1 (gene 1571); with CYP4A11 (gene 1579); in test [1]; in [2]). For the same compound, the outcome in [3], in [6], in [4] and in test [5] was inactive.
Consider `CC[C@H]1OC(=O)[C@H](C)[C@@H](O[C@H]2C[C@@](C)(OC)[C@@H](O)[C@H](C)O2)[C@H](C)[C@@H](O[C@@H]2O[C@H](C)C[C@H](N(C)C)[C@H]2O)[C@](C)(O)C[C@@H](C)C(=O)[C@H](C)[C@@H](O)[C@]1(C)O`, for which the result (in the test with CYP2C8 (gene 1558); with CYP2C9 (gene 1559); with CYP4A11 (gene 1579); in [2]; in [3]; in test [4]) was inactive. Besides, the AC50 was 16 µM (active) with CYP2E1 (gene 1571), 19.6 µM (active) in test [1] and 13.9 µM (active) in test [5].
Turning to `C=CCCCCCCCCC(=O)O`, the call (with CYP2C8 (gene 1558); in the test with CYP2C9 (gene 1559); in the test with CYP2E1 (gene 1571); with CYP4A11 (gene 1579); in test [1]; in test [2]) was inactive. Besides, the result in [3], in test [6], in [4] and in test [5] was inactive.
With `Cn1c(=O)cc(Oc2ccc(F)cc2F)c2cnc(NCC(C)(C)O)nc21`, the result (with CYP2C8 (gene 1558); in the test with CYP2C9 (gene 1559); in test [2]; in test [3]; in test [6]; in [4]) was inactive. Moreover, the half-maximal activity concentration (AC50) with CYP2E1 (gene 1571) was 50 µM (active); with CYP4A11 (gene 1579) it was 50 µM (active); in test [1] it was 50 µM (active); in [5] it was 28.9 µM (active).
As to `CCCN(C1CCN(C(=O)C2CCNCC2)CC1)[C@@H]1CCc2ccc(OC)cc2C1`, the concentration at half-maximal activity (AC50) is 86.5 µM (active) with CYP2C8 (gene 1558); 80.3 µM (active) in the test with CYP2C9 (gene 1559); 67.4 µM (active) in the test with CYP2E1 (gene 1571); 90.7 µM (active) in the test with CYP4A11 (gene 1579); 86.7 µM (active) in test [1]; 50 µM (active) in [2]. In addition, the concentration at half-maximal activity (AC50) in [5] was 86.4 µM (active). Moreover, the call in test [3], in test [6] and in test [4] was inactive.
On to `CC1=CC(=O)CC(C)(C)C1`, for which the compound was called inactive (with CYP2C8 (gene 1558); with CYP2C9 (gene 1559); with CYP2E1 (gene 1571); with CYP4A11 (gene 1579); in test [1]; in test [2]). Moreover, the compound was classed as inactive in [3], in [4] and in [5].
Regarding `COc1ccc(-n2nc(C(F)F)cc2-c2ccc(S(C)=O)cc2)cc1` (stereo not given), the result (in the test with CYP2C8 (gene 1558); with CYP2C9 (gene 1559); in test [2]; in test [3]; in test [6]; in [4]) was inactive. Also, the AC50 was 25 µM (active) with CYP2E1 (gene 1571), 68.8 µM (active) in the test with CYP4A11 (gene 1579), 17.1 µM (active) in test [1] and 19.3 µM (active) in test [5].
Regarding `O=C1CCCCCN1`, the compound was classed as inactive (in the test with CYP2C8 (gene 1558); in the test with CYP2C9 (gene 1559); with CYP2E1 (gene 1571); with CYP4A11 (gene 1579); in test [1]; in test [2]). Besides, the compound was classed as inactive in test [3], in test [4] and in test [5].

The term AC50 denotes the midpoint of the concentration-response curve, whichever way the signal moves.

(Values after PubChem BioAssay (EPA / NIEHS).)
